# The list is not random: actives were taken first. Their share in the collection is about 7.3%.
# FLuc counter: inhibits or activates purified firefly luciferase, miR-21 counter-screen; purified FLuc, Km substrates, luminescence inhibition; Potency, µM (doses to about 57.5 µM), for inactives: at the top dose activity change, negative = inhibition, usual class: inhibitors; P08659; AID 588342; actives 6.9% (n = 360,000);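 also: plate controls were vehicle for no effect and reference inhibitor for full effect; nearly all actives have a fitted effect of over 55% in size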
# Target sequence (P08659 whole entry, looked up): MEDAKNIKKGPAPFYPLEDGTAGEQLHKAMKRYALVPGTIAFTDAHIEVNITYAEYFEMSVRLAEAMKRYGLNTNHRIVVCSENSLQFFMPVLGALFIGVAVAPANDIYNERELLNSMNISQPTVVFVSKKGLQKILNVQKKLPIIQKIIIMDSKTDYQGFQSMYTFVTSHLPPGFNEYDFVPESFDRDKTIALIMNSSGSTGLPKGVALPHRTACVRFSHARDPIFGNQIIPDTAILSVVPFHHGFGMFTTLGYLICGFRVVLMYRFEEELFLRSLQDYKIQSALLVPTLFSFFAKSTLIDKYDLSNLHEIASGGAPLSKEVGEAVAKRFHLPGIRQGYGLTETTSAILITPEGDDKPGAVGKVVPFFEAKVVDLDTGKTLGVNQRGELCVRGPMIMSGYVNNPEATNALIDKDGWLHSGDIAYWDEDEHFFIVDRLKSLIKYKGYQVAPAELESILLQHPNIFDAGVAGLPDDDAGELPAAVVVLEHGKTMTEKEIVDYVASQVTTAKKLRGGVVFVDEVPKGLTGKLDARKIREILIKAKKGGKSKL
#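 Biochemical qHTS of compounds, final roughly 60 µM downward over six points, against 10 nM purified firefly luciferase using Km concentrations of substrates (10 uM D-luciferin, 10 uM ATP) in Tris acetate pH 7.5 buffer; luminescence output.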
# ELG1 genotoxic: genotoxicity induction in ELG1-luciferase HEK293T cells; HEK293T ELG1-luciferase reporter, luminescence, 16 h; Potency, µM (titrated, usually from 46 µM), for the others: top-dose activity change, positive = activation, hits mostly activators; actives 1.3% (n = 330,000); also: % of control where 0% means no effect; nearly all actives have a fitted effect of over 60% in size
#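 Cells (2,000/well) expressing the ELG1-luciferase fusion are dosed by pin tool and kept 16 hr at 37 °C, 5% CO2. Signal comes from ONE-Glo luciferase reagent after 30 min at room temperature.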
# SMN2 splice up: SMN2 splice variant enhancement | HEK293 SMN2-luciferase splicing reporter, luminescence, 30-36 h | Potency, µM (top dose mostly 46.1 µM), for the others: at the top dose activity change, positive = activation, usual class: activators | actives 2.8% (n = 210,000); also: % of control where 0% means no effect; nearly all actives have a fitted effect of over 55% in size
#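 HEK293 cells carry an SMN2 minigene-luciferase reporter in which exon 7 inclusion puts luciferase in frame. Cells were seeded at 2000 cells/well, attached for 10-12 hours, then exposed to compounds for 30-36 hours at 37C before ONE-Glo luminescence.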
# NPC1 promoter act: NPC1 promoter activation; Potency, µM (series often up to 9.22 µM), for the others: at the top dose activation, actives largely listed as activators; Huh7 NPC1 promoter luciferase reporter, 24 h; actives 2.4% (n = 320,000); also: % of control where 0% means no effect; nearly all actives have a fitted effect of over 60% in size
#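 Readout is luciferase luminescence, reflecting NPC1 promoter activation in stably transfected Huh7 cells after 24 h compound exposure at 37 °C in reduced-serum medium with 10% FBS.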
# KinaseGlo FLuc: blocks Kinase-Glo luciferase, a counter-screen artifact; Q27757; AID 1379; Kinase-Glo luciferase, ATP luminescence, 8 min; Potency, µM (highest dose often 38.3 µM), for the others: at the top dose activity change, negative = inhibition, actives largely listed as inhibitors; actives 0.28% (n = 200,000); also: % is scaled to controls: 0 for no effect and ±100 for the full control effect; nearly all actives have a fitted effect of over 60% in size
#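 Kinase-Glo luciferase light output from ATP and luciferin was measured with 10 uM ATP, within the enzyme's linear range. Buffer: 50 mM imidazole pH 7.2, 50 mM KCl, 7 mM MgCl2, 0.01% Tween 20, 0.05% BSA; luminescence read after 8 min at ambient temperature.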
# Rab9 prom act: Rab9 promoter activation; Huh7 Rab9 promoter-luciferase reporter, luminescence, 24 h; Potency, µM (titrated, usually from 9.22 µM), for the others: at the top dose activation, negative = inhibition, usual class: activators; actives 2.8% (n = 320,000); also: % of control where 0% means no effect; nearly all actives have a fitted effect of over 60% in size
#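 Huh7 cells stably carrying Rab9 promoter–luciferase reporter, plated 1500 cells/well, compound added after 2 h and incubated 24 h at 37 °C; luciferase luminescence then read after 10 min with detection reagent.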
# * marks the source's active call; other numbers are inactive results; ? = inconclusive; . = no result given; [ ] = another dose, or the depositor's remark. Calls follow the shape of the dose curve; as a rule, active = well fitted curve in the direction sought with a large enough effect; inconclusive = small, poorly fitted or top-dose-only effect, or another doubt; inactive = no such curve, though single readings can be large; an effect the other way counts as inactive or inconclusive. Potency is read from the fitted curve at half-maximal effect.
SMILES,FLuc counter,ELG1 genotoxic,SMN2 splice up,NPC1 promoter act,KinaseGlo FLuc,Rab9 prom act
COCCn1c(C)cc(/C=C2\NC(=S)N(C)C2=O)c1C,?,?,11µM*,14%,4%,0%
COc1ccc(Nc2nc(N)nc(CSc3nc4cc(OC)ccc4s3)n2)cc1,?,.,-68%,.,.,.
O=C(O)[C@H](C1NCCS1)N1C(=O)c2ccccc2C1=O (stereo partly drawn),.,.,-11%[9.22 µM],.,-1%[7.66 µM],.
Cc1ccc(CNc2ncnc3onc(C)c23)cc1,-1%,.,.,.,.,.
CN(C)c1ccc(CNC(=O)C2(C)C=CCN2C(=O)c2ccccc2)cc1 (stereo not drawn),.,.,16µM*,.,-6%,.
Cc1ccc(/C=C2\SC(N3CCCCC3)=NC2=O)cc1,19µM*,12%,.,30%,.,?
Cc1ccc(-c2ccc(/C=N/NC(N)=S)o2)cc1,6.7µM*,12%,.,?,.,?
Cc1cccc(C2=N[C@@H](Cc3ccccc3)CO2)c1,.,.,.,.,2%[39.9 µM],.
Nc1ccc(-c2cnc(-c3ccc(N)cc3)nc2)cc1,3.4µM*,?,3.5µM*,1.1µM*,1%,1.6µM*
Cc1ccc2oc(-c3cc(NC(=O)CC(C)C)ccc3Cl)nc2c1,-10%,.,-4%,.,.,.
Brc1ccccc1OCCCOc1cccc2cccnc12,11µM*,?,.,?,.,4µM*
COc1ccc(-c2nc(SCC(=O)NC3CCCCC3)n[nH]2)cc1,15µM*,-4%,.,-10%,.,-3%
COCCOC(=O)C1=C(C)NC(=O)NC1c1cn(-c2ccccc2)nc1-c1ccccc1 (stereo not drawn),-11%,.,-8%,.,.,.
COc1ccc2nc(NC(=O)c3ccoc3C)sc2c1,1.2µM*,?,2µM*,0.63µM*,3.2µM*,0.45µM*
Cc1nc(-c2cccc(NC(=O)c3cccs3)c2)cs1,24µM*,0%,12%,8%,1%,-4%
O=C(O)/C=C/C(=O)Nc1ccc2c(c1)C(=O)c1ccccc1C2=O,17µM*,9%,.,5%,.,13%
O=C(Nc1ccc(Cl)cc1)c1ccc2nsnc2c1,?,16%,11µM*,2.5µM*,-1%,4µM*
c1ccc(COc2cccc(CNCc3ccccn3)c2)cc1,?,1%,-15%,1%,0%,11%
CCCCOc1ccc(S(=O)(=O)Nc2cccc(-c3ccc(N4CCOCC4)nn3)c2)cc1,13µM*,.,.,.,.,.
Cn1c(=NC(=O)COc2ccccc2)sc2cc(F)cc(F)c21,3%,0%,.,12%,.,30%
Clc1ccc(-n2c(Cc3ccccc3)nnc2SCc2nc(-c3cccs3)no2)cc1,-3%,.,-17%,.,.,.
CCc1ccc(NC(=O)Nc2ccc3c(c2)CCC3)cc1,-5%,?,.,?,.,?
O=C(COC(=O)c1cccc(N2C(=O)C3CC=CCC3C2=O)c1)c1ccccc1 (stereo not drawn),2.4µM*,4%,.,19%,.,2%
Cc1ccc(C)c(S(=O)(=O)c2nnn3c2nc(NC(C)C)c2sccc23)c1,-9%,.,.,.,.,.
O=C(NCCCN1CCOCC1)c1cc(-c2ccccc2)on1,-3%,18µM*,-18%,14%,4%,27%
SMILES,FLuc counter,ELG1 genotoxic,SMN2 splice up,NPC1 promoter act,KinaseGlo FLuc,Rab9 prom act
C=CCC1(CC=C)CCCN1C(=O)c1cc(COc2ccc(F)c(F)c2)on1,1%,-10%,.,0%,.,1%
CC(C)Oc1ccc(C(=O)Nc2ccc(Cl)c(S(=O)(=O)Nc3ccc(Cl)cc3)c2)cc1,15µM*,-10%,-70%,-2%,-2%,1%
C=C(COC)C1=CCC(C(=O)OC)(C(=O)OC)[C@@H](C[N+](=O)[O-])c2ccccc21,.,.,20%,.,-1%,.
O=C(CSc1nnc(NC(=O)c2ccco2)s1)NC1CCCCC1,19µM*,6%,8%,1%,8%,4%
Cc1ccc(OCc2cc(C(=O)N3CCC(c4ccccc4Cl)C3)no2)cc1C (stereo not drawn),27µM*,?,.,?,.,?
CCOc1ccc(N=C(/C(C(=O)C(=O)N2CCOCC2)=C(/O)c2ccccc2)c2ccccc2)cc1,?,?,.,4µM*,.,?
Cc1ccc(NC(=O)COC(=O)c2ccco2)cc1,17µM*,4%,.,-2%,-6%,-1%
CC(=O)Nc1ccc(N/C=C/C(=O)c2ccc(C)cc2)cc1,-19%,-2%,.,?,.,20%
COc1ccc(C(=O)Nn2c(SCC(=O)NCC3CCCO3)nc3ccccc3c2=O)cc1 (stereo not drawn),0.76µM*,?,-90%,0.5µM*,?,0.4µM*
O=C(N/N=C/C(Br)=C/c1ccccc1)c1cnccn1,6µM*,?,.,19%,.,3.5µM*
CCc1c(C)c2ccc3c(c2oc1=O)CN(Cc1ccccc1)CO3,-6%,.,.,.,.,.
CC(C)OC(=O)c1cccc(-c2ccc(C=O)o2)c1,?,?,13µM*,17%,-1%,15%
Cc1cccc2sc(NC(=O)C3CC3)nc12,-11%,1%,.,15%,.,14%
CN(C)c1ccc(-c2n[nH]c(=S)n2-c2ccccc2)cc1,-8%,-2%,9%,0%,-2%,-17%
O=C(NCC1CCCO1)c1cccc(C(=O)NCC2CCCO2)c1 (stereo not drawn),-2%,0%,.,-8%,.,0%
Cc1ccc(-n2c(=O)c3sccc3n(Cc3cc(=O)n4ccccc4n3)c2=O)cc1F,0%,4%,5%,-2%,-4%,-1%
O=C(Nc1ccc(Cl)cc1)Nc1cccnc1,12µM*,?,16%,25%,11%,?
CCSc1nnc(NC(=O)c2ccc(C)o2)s1,17µM*,18µM*,16µM*,?,-2%,?
COc1ccc(-c2nc3c(c4c2C[C@H](c2ccccc2)OC4)CN(S(=O)(=O)c2ccc4c(c2)OCCN4C)CC3)c(C)c1,.,.,-2%[9.22 µM],.,-6%[7.66 µM],.
c1ccc2c(c1)CCN(C1=Nc3cccc4cccc1c34)C2,6.7µM*,6%,16µM*,22%,-10%,2.8µM*
c1cnc(N2CCN(c3ncnc4c3oc3ccccc34)CC2)nc1,-1%,12%,.,-2%,.,8%
Cc1cccc(NC(=S)NNC(=O)c2ccc3c(c2)OCO3)c1,4.8µM*,?,13µM*,?,-5%,1.8µM*

# High-throughput results as filed in PubChem.
